In the supplement of paper PMC11732987, “Enantioselective OTUD7B fragment discovery through chemoproteomics screening and high-throughput optimisation” (Communications Chemistry, 2025):

Legend:
Experiment in all cases: log2 ratio of Biotin-Ahx-Ub-VS probe labelling (fragment/DMSO); higher = less target engagement (more negative = stronger competition), active = hit call of the paper (q ≤ 0.05, log2 ratio ≤ -1)
Conditions in all cases: compound concentration: 200 uM; treatment time: 3 h
[1] = target: USP9X (UniProt Q93008)
Outline: (§1)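 Labelled DUBs from HEK293T lysate were NeutrAvidin-enriched, digested with LysC and trypsin, and run by diaPASEF LC-MS/MS. Before that, each 495 µg sample in Tris/CHAPS/IGEPAL buffer with protease inhibitors was treated in triplicate with fragment at 200 µM or vehicle for 3 h, then with Biotin-Ahx-Ub-VS at 0.5 µM final for 1 h. Values are average log2 ratios of fragment over vehicle by unpaired t-test, based on global-median-normalised Spectronaut label-free quantities from proteins with ≥2 unique peptides.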

[2] = target: UniProt O00487
Outline: as §1

[3] = target: UniProt O00507
Outline: as §1

[4] = target: UniProt P51784
Outline: as §1

[5] = target: T1, UniProt Q5T2D3
T1 sequence (whole entry): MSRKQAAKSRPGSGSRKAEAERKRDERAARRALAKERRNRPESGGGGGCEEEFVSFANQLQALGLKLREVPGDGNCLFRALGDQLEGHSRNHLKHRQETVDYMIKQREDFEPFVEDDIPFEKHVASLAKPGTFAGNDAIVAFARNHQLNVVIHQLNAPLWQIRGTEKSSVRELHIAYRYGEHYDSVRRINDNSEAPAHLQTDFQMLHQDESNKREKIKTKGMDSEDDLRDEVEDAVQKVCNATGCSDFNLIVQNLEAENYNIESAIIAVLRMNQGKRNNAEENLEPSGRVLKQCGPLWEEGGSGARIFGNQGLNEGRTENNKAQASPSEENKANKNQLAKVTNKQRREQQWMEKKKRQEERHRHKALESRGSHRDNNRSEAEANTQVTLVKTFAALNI
Outline: as §1

[6] = target: T2, UniProt Q8TE49
T2 sequence (whole entry): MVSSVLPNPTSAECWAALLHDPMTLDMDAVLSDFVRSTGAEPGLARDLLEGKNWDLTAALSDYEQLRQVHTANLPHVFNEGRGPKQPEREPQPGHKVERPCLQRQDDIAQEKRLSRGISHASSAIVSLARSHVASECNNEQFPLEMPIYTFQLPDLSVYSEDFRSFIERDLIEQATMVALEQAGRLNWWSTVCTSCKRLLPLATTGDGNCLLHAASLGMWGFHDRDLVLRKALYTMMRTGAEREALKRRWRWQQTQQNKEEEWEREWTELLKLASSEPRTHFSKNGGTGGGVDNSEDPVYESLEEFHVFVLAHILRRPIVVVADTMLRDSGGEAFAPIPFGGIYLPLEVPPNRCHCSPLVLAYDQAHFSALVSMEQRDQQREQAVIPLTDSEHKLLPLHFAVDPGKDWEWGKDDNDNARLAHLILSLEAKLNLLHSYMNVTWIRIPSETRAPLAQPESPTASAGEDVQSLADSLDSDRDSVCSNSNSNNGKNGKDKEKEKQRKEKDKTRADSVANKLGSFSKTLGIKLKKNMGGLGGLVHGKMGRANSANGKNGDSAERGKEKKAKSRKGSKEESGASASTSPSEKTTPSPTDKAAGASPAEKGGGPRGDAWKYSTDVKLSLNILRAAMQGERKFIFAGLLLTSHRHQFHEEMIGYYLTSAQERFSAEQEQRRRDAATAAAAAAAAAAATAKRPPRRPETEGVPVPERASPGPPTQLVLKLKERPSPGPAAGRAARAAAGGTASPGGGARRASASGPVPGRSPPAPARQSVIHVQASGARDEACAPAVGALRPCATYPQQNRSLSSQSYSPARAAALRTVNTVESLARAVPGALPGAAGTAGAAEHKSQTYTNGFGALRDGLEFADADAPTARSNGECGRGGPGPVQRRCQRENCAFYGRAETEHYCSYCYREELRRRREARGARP
Outline: as §1

[7] = target: T3, UniProt Q9P2H5
T3 sequence (whole entry): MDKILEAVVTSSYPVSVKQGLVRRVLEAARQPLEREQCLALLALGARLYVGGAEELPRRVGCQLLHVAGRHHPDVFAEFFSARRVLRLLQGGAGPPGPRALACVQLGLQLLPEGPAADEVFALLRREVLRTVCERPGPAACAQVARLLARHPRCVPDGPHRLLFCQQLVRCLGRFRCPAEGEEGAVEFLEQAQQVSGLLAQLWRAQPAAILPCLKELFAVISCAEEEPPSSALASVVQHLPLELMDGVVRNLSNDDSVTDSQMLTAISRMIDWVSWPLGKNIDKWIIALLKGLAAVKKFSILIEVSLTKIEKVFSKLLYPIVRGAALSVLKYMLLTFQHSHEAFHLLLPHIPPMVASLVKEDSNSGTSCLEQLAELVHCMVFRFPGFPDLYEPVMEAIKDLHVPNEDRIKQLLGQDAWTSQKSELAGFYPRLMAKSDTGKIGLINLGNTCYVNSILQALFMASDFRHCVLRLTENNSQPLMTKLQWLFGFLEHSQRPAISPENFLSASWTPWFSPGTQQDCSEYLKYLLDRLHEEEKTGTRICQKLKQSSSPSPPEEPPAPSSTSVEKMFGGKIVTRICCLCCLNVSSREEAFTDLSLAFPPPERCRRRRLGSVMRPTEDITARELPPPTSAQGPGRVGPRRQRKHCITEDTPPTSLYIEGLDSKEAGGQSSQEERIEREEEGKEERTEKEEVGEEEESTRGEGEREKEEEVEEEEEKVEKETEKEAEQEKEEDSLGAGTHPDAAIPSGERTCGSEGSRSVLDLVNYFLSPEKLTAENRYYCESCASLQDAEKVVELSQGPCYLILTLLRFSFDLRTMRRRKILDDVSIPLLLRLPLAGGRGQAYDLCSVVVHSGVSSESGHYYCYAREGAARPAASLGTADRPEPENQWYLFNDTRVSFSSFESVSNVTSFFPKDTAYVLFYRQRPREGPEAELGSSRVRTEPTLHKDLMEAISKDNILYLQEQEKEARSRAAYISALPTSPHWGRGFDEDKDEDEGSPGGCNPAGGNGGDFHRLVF
Outline: as §1

[8] = target: T4, UniProt Q9UGI0
T4 sequence (whole entry): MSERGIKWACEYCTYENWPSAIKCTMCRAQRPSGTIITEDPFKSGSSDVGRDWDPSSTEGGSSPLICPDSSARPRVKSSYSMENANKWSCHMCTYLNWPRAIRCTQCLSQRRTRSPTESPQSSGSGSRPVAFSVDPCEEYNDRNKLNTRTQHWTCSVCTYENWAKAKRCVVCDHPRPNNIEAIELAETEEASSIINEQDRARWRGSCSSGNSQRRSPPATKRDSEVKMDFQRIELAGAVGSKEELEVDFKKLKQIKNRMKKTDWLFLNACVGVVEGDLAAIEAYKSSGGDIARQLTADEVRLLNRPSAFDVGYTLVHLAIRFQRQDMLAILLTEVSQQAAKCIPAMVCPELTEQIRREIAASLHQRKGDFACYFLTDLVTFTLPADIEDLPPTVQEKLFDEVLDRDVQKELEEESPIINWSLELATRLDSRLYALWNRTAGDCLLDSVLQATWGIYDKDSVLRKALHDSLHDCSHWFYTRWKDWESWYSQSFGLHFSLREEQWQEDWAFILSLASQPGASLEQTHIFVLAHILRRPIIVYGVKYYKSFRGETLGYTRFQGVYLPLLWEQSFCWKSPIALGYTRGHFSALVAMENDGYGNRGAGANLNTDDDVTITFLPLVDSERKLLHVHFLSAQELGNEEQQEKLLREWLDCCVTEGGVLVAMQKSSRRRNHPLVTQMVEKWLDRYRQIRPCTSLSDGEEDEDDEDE
Outline: as §1

[9] = target: T5, YOD1 (UniProt Q5VVQ6)
T5 sequence (whole entry): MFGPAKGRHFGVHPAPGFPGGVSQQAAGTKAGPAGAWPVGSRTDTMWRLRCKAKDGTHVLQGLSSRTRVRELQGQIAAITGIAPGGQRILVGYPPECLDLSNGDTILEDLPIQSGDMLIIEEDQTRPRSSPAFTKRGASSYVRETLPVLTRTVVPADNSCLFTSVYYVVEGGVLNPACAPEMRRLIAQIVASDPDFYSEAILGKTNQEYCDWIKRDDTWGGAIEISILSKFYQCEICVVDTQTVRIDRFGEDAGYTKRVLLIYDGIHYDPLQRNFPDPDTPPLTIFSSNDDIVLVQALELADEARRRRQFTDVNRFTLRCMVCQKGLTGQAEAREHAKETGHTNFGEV
Outline: as §1

Measured: log2 ratio of Biotin-Ahx-Ub-VS probe labelling

Chain of UniProt O00487 (O00487 whole entry): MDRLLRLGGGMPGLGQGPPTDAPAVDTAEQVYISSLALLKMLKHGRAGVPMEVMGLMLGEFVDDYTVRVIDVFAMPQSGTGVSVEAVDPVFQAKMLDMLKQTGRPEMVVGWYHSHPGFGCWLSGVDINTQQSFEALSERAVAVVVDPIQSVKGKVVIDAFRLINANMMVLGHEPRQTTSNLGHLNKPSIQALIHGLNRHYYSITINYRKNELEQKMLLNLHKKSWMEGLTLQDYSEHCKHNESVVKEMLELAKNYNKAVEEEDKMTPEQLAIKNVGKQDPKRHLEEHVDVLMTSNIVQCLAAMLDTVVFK
Chain of UniProt O00507 (O00507 whole entry): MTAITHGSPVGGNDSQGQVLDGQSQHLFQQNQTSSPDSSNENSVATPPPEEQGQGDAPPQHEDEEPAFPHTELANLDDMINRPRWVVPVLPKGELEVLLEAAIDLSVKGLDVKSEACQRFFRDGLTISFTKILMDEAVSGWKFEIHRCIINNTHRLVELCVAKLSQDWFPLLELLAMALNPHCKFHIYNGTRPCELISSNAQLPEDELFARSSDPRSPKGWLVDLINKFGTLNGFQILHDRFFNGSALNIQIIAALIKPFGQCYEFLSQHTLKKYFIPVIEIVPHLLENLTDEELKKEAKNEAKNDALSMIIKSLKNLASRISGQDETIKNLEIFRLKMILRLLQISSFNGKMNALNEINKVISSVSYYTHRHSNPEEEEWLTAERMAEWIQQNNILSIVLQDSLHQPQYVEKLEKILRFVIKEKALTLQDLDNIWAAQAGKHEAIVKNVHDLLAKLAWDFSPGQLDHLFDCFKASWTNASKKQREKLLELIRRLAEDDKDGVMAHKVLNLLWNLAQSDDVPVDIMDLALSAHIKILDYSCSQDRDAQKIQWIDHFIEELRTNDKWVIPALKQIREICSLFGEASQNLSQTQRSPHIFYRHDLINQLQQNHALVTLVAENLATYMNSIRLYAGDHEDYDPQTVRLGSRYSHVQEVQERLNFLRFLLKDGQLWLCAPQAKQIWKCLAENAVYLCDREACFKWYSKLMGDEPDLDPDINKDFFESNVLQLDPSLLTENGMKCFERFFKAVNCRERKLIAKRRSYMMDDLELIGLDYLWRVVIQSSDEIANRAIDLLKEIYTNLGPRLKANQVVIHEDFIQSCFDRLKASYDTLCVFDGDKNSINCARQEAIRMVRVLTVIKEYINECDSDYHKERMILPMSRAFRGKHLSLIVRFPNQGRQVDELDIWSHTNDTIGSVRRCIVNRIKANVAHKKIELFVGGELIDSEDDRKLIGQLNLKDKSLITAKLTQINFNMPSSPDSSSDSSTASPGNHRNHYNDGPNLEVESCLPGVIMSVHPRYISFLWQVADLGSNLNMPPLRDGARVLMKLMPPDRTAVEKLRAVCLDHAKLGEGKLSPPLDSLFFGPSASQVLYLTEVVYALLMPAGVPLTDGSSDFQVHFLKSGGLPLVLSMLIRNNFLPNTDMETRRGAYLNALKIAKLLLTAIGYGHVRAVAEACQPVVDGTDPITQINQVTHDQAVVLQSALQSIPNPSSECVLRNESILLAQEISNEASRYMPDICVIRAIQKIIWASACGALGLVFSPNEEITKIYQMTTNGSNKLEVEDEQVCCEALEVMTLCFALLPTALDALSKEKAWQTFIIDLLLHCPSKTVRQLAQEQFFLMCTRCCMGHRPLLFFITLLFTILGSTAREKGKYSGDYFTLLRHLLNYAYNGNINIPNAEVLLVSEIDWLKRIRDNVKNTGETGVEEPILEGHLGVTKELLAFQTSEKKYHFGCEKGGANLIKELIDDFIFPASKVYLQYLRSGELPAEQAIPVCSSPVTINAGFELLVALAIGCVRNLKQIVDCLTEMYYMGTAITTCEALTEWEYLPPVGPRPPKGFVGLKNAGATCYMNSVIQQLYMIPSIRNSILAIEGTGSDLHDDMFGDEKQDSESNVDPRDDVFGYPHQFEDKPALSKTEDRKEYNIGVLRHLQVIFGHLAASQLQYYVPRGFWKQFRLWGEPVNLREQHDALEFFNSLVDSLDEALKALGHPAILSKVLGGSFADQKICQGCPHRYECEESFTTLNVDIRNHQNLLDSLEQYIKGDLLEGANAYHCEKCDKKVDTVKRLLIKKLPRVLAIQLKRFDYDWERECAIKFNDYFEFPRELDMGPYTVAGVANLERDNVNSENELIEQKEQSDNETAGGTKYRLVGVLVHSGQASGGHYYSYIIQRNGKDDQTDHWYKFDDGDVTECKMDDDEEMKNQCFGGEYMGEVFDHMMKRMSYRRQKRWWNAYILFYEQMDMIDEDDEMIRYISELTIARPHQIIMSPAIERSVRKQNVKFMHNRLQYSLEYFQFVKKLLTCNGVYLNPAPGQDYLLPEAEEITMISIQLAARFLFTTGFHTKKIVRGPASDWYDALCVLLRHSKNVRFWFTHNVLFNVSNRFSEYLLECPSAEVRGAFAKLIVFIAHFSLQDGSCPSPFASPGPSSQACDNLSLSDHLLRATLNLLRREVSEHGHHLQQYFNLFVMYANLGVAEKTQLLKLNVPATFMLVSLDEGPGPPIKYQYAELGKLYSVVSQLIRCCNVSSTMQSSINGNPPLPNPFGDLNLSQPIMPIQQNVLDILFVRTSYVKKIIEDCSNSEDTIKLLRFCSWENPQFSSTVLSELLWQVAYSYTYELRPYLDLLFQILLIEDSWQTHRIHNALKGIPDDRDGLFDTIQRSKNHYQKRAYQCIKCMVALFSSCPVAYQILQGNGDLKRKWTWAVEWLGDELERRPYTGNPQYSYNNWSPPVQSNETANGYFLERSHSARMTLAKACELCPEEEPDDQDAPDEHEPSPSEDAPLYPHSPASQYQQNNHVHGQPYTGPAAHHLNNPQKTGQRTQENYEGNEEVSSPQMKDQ
Chain of UniProt P51784 (P51784 whole entry): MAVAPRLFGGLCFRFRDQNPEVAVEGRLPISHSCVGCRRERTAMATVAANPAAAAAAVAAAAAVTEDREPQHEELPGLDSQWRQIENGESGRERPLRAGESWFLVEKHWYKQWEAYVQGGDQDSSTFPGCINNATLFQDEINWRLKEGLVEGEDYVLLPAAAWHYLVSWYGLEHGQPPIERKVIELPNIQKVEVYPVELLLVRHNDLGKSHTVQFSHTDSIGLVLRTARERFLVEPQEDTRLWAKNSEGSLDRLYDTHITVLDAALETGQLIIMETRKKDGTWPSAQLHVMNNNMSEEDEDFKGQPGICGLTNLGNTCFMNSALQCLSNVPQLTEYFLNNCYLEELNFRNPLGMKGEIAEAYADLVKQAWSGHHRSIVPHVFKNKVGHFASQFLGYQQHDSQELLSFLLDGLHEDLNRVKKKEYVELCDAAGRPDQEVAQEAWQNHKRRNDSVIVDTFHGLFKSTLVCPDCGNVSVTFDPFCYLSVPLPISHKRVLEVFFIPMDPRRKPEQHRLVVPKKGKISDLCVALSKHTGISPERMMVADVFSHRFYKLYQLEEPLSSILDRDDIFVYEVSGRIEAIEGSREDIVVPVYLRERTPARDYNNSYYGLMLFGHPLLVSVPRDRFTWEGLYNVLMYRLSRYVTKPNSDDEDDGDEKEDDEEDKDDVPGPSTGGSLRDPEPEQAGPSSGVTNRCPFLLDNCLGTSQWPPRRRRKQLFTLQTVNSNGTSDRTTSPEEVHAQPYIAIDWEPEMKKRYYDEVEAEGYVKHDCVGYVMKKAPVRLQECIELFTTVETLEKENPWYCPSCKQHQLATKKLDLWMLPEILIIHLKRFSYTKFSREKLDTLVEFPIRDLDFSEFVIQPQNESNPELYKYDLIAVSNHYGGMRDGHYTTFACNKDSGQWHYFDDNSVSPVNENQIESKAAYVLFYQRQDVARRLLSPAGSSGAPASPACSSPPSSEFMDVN

COc1ccc(C2CCCN2C(=O)CCl)c(OC)c1 (centres undefined)
inactive: [1] -0.271 | [2] -0.0639 | [3] 0.129 | [4] -0.237 | [5] -0.139 | [6] -0.514 | [7] -0.249 | [8] -0.113 | [9] -0.0199
